# Compounds with a hit are over-represented: about 3% of the library has one in this group of screens.
# SENP8 block-1: blocks human SENP8 cleavage of Nedd8 substrate; Q96LD8; recombinant SENP8, Nedd8 substrate fluorescence; inhibition, % at 20 µM; 360,000 tested, 0.64% active; AID 602440; in the data active = inhibition mostly above about 40%, no sharp cut-off; inactive = mostly below about 27%
# Target sequence (Q96LD8 whole entry, looked up): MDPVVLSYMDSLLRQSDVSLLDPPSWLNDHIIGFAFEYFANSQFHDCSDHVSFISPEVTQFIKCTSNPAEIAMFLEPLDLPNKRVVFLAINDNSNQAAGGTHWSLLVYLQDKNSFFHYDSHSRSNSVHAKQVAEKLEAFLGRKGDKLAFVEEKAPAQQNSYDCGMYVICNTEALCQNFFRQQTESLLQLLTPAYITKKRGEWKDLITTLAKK
# SENP8 block-2: SENP8 protease inhibition; purified SENP8, Z-RLRGG-aminoluciferin cleavage, luminescence; AID 2540; inhibition, % at 10 µM; Q96LD8; 330,000 tested, 1.2% active; in the data active = inhibition above about 50%
# TRAIL sens C8: sensitizes caspase-8 expressing cells to TRAIL. NB7+C8 cells + TRAIL, ATPlite viability luminescence. inhibition (viability loss, TRAIL sensitization), % at 10 µM. 360,000 tested, 1% active;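 active = compounds causing at least 50% loss of cell viability in the single-dose screen, relative to plate controls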
# SENP6 block: inhibitors of human SENP6 protease; Recombinant SENP6 catalytic domain, aminoluciferin luminescence; AID 2599; Q9GZR1; inhibition, % at 10 µM; 330,000 tested, 1.8% active;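 active = inhibition above about 50% at the single tested dose, limit read from the data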
# SENP7 block: inhibitors of human SENP7 protease; 330,000 tested, 1.5% active; Q9BQF6; inhibition, % at 5 µM; AID 434973; recombinant SENP7, Z-RLRGG-aminoluciferin luminescence, 40 min;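 active = inhibition above about 50% at the single test dose, limit read from the data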
# Target sequence (Q9BQF6 706-1050 limits assumed): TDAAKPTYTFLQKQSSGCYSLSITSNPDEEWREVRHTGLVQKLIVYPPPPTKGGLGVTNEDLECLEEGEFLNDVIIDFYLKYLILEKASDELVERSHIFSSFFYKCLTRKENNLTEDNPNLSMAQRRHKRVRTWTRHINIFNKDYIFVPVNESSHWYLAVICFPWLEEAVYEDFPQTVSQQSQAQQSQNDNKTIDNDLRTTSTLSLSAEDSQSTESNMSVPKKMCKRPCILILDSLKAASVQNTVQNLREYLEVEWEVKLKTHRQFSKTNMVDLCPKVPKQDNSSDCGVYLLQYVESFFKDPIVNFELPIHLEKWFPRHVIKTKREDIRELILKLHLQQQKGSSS
# PPC-1+TRAIL kill: kills PPC-1 cancer cells in the presence of TRAIL | PPC-1 cells + TRAIL, ATPLite viability luminescence | cell killing (% activity), % at 4 µM or 5 µM | 220,000 tested, 0.41% active;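 active = cell killing above 50% in the first pass at 4 µM, then a duplicate retest at 5 µM averaging 50% or more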
# Numbers stand for hits; . = inactive; / = no result given.
SMILES,SENP8 block-1,SENP8 block-2,TRAIL sens C8,SENP6 block,SENP7 block,PPC-1+TRAIL kill
CN(C)c1ccc(-c2nc3ccccn3c2/N=C/c2ccc(Br)cc2)cc1,.,.,53,.,.,.
Cn1cc(/C=C2\SC(=O)N(c3ccc(O)cc3)C2=O)c2ccccc21,.,.,.,64,.,.
CC1=NN(C(C#N)c2ccccc2O)C(C)(C)C1 (configuration not stated),43,.,.,.,.,.
COc1cc(/C=N/NC(=O)c2cccc([N+](=O)[O-])c2)cc(OC)c1O,.,.,.,.,.,.
Cc1cc(Br)ccc1OCCCCNCCO,.,.,52.7,.,.,.
O=C(OCC12CC3CC(CC(C3)C1)C2)c1ccc(NCc2cc(O)ccc2O)cc1,.,/,92.5,/,/,/
CCOc1ccc(S(=O)(=O)N(CC)CC(=O)NC2CC2)cc1,.,.,.,.,.,/
O=C(COc1ccccc1)NNc1nc2c(F)cc(F)cc2s1,.,.,.,.,.,.
CN(CCc1ccccc1)C1CCCN(C(=O)Cn2cccn2)C1 (configuration not stated),.,.,.,.,.,/
Cc1cccc2sc(NNC(=O)c3cc(-c4cccs4)nc4ccccc34)nc12,.,.,50.4,.,.,.
O=C(N/N=C1/C(=O)c2cccc3cccc1c23)c1ccc(Cl)cc1,48,.,.,.,.,.
COc1ccc(OC)c(C=C2CCc3ccccc3C2=O)c1,.,/,.,/,/,/
CC(C)C(=O)N1CCN(c2ccc(NC(=O)c3ccc([N+](=O)[O-])o3)cc2Cl)CC1,.,/,67.3,/,/,.
CC(C)c1onc(C(=O)N2CCN(C(c3ccccc3)c3ccccc3)CC2)c1[N+](=O)[O-],.,.,91.3,.,.,.
O=C(COC(=O)c1ccc2c(c1[N+](=O)[O-])C(=O)c1ccccc1C2=O)NC1CC1,34.2,.,.,.,.,.
CCCc1nnc(NC(=O)c2nc(S(=O)(=O)Cc3cccc(C)c3)ncc2Cl)s1,.,.,.,.,.,/
CCn1cc(/C=N/N=C2\CCC3C4CCc5cc(O)ccc5C4CC[C@]23C)c(C)n1 (some centres not stated),.,.,.,.,.,.
Cc1ccc(NC(=O)c2nc(S(=O)(=O)Cc3ccccc3)ncc2Cl)cc1,.,.,65,.,.,/
Cc1ccc(Nc2nc(CSc3nnc(-c4ccncc4)n3C)cs2)cc1,.,.,76,.,.,72
c1ccc(-c2cc(-c3cc(-c4ccccc4)on3)no2)cc1,.,/,.,/,/,/
CN(C)S(=O)(=O)c1ccc(C(=O)Nc2nnc(SCC(=O)NCC3CCCO3)s2)cc1 (configuration not stated),.,.,55.3,.,.,/
Cc1[nH]n(-c2nc(-c3ccc(Cl)cc3)cs2)c(=O)c1N=Nc1ccc(O)cc1,41,.,80,.,.,.
COc1cc(SC)ccc1C(=O)Nc1nc2ccccc2[nH]1,.,96,96,97,101,/
CC(C)Sc1ccc(C(=O)Nc2ccc(F)cc2F)cn1,.,55.6,.,70.4,68.3,.
Cc1c(C(=O)Nc2ccccc2)cnn1-c1ccccc1,.,.,.,.,.,/
SMILES,SENP8 block-1,SENP8 block-2,TRAIL sens C8,SENP6 block,SENP7 block,PPC-1+TRAIL kill
O=c1c2ccccc2ncn1-c1ccc(Cl)c(Cl)c1,.,.,.,.,.,.
NC(=O)NC(CC(=O)OCC(=O)Nc1nnc(-c2ccccc2)o1)c1ccc(Cl)cc1 (configuration not stated),.,/,.,/,/,/
COc1ccccc1/C=C/C=N/n1c(-c2cc(-c3ccccc3)n[nH]2)n[nH]c1=S,.,.,58,.,.,.
O=C1O[C@@H](c2ccccc2)C[C@@H](O)C(=O)CCCCc2ccccc21,.,/,.,/,/,/
CC(C)N=c1cc2n(-c3ccc(Cl)cc3)c3ccccc3nc-2cc1Nc1ccc(Cl)cc1,.,.,81,.,.,/
CCCC(=O)N1CCN(c2ccc(NC(=O)c3ccc([N+](=O)[O-])o3)cc2Cl)CC1,.,/,59.3,/,/,.
CC(=O)N(/N=C1\Sc2ccccc2C1=O)c1ccccc1,74,/,.,/,/,.
O=C(OCc1cc(=O)oc2cc(O)ccc12)c1cc(S(=O)(=O)N2CCOCC2)ccc1F,.,.,68,.,.,/
CCCc1c(C(=O)N/N=C/c2cccc(OCc3ccc(F)cc3)c2)nnn1-c1nonc1N,.,.,.,.,.,/
Cc1cc(-c2ccccc2)nc(Nc2nc3c(C)cccc3c(=O)[nH]2)n1,.,/,71,/,/,/
CC(C)C[C@H](NC(=O)c1nc[nH]c1C(=O)N[C@@H](CC(C)C)C(=O)OCc1ccccc1)C(=O)OCc1ccccc1,.,.,52.0,.,.,/
O=C(c1ccccc1)N1CCC(CC2CC(c3cccc(Br)c3)=NO2)(C(=O)NCC2CCCCC2)CC1 (configuration not stated),50,.,.,.,.,/
CCCCn1c(N)c(N(CCC(C)C)C(=O)c2ccc(C)c(S(=O)(=O)N3CCOCC3)c2)c(=O)[nH]c1=O,.,.,.,.,.,/
COc1ccc(-c2noc(-c3ccc(Cl)cc3)n2)cc1,/,.,/,.,.,.
CCN(CC)CCNC(=O)c1ccc(NC(=O)c2ccccc2-c2ccc(C(F)(F)F)cc2)cc1,.,.,.,.,.,/
Cc1cc(N2CCN(C)CC2)nc2ccc(NC(=S)N3CCN(c4cccc(Cl)c4)CC3)cc12,.,.,.,.,.,.
COc1cc(/C=C(\C#N)c2nc3ccccc3[nH]2)ccc1Oc1ccc([N+](=O)[O-])cn1,.,.,.,.,.,.
Cc1[nH]n(-c2ccc([N+](=O)[O-])cc2)c(=O)c1C=NCCN1CCN(C(=O)c2ccc(F)cc2)CC1,.,66.9,.,90.8,89.5,.
CC(=O)NCCNc1nc2cc(-c3cscc3C)sc2c(=O)n1C,.,/,.,/,/,/
O=C(/C=C/c1ccccc1)CCN1CCOCC1,.,/,.,/,/,/
CC1CCCCN1S(=O)(=O)c1ccc(C(=O)N(CCCN(C)C)c2nc3ccc(Br)cc3s2)cc1 (configuration not stated),.,.,55.2,.,.,/
CS(=O)(=O)c1ncc(Cl)c(C(=O)Nc2ccc(N3CCOCC3)cc2)n1,.,.,72.7,.,.,.
CCC(CC)c1nnc(NC(=O)c2ccc3c(c2)OCO3)s1,.,.,.,.,.,/
Cn1c(=O)c(C(=O)Nc2ccccn2)c(O)c2ccccc21,.,.,62,.,75,.
CCOC(=O)N1CCC(N2Cc3cccc(C(=O)Nc4cc(F)ccc4F)c3C2=O)CC1,.,.,.,.,.,56
CCCOc1ccc(-c2nc(N3CCN(C)CC3)c3ccccc3n2)cc1,.,.,66,.,.,/
O=C(c1cc(-c2ccc(O)cc2)on1)N1CCCC1,.,.,.,.,.,/
CCCCC1CCC(C(=O)N(CCC(C)C)c2c(N)n(CCCC)c(=O)[nH]c2=O)CC1 (configuration not stated),.,/,52,/,/,/
Cc1ccc(NC(=O)N2CCc3ccccc3C2)cc1,.,.,.,.,.,.
